PubChem BioAssay (NCATS)
Inconclusive results are not listed. Calls of active or inactive are those of the source. The call rests on the fitted dose curve; in most records, active means well fitted inhibition curve with a large enough effect; inconclusive means small, poorly fitted or top-dose-only effect; inactive means flat fitted curve, though single readings scatter.

What follows are molecules tested against Luciferin 4-monooxygenase (Photinus pyralis) (UniProt P08659) (assay: Biochemical firefly luciferase enzyme assay for NPC (AID 624030; further: nearly all actives have a fitted effect of over 70% in size;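 on activity change, negative = inhibition: 0% = DMSO and -100% = full luciferase inhibition by PTC124 control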)). Details: purified P. pyralis luciferase, luminescence, 5 min; series mostly up to 58.6 µM; activity change, negative = inhibition: at the top concentration.
Luciferin 4-monooxygenase (Photinus pyralis), sequence (P08659 whole entry, looked up): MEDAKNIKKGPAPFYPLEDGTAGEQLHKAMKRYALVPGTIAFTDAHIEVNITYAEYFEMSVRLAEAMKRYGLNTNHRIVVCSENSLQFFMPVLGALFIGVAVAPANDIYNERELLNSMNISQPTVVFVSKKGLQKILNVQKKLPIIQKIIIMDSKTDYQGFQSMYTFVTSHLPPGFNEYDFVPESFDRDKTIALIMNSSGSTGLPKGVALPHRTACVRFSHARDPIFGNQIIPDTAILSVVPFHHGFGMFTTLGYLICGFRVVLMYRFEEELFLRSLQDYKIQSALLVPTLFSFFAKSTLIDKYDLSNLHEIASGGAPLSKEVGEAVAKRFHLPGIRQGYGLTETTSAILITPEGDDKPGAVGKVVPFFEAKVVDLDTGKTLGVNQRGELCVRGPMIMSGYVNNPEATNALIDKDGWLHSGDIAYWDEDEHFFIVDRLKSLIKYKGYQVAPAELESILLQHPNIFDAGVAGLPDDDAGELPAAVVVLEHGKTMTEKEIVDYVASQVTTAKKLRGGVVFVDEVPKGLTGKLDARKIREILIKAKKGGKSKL
Text: Charcot-Marie-Tooth-Association [CMTA] National Center for Advancing Translational Sciences [NCATS] Charcot-Marie-Tooth (CMT) disease was first characterized by Jean-Martin Charcot and Pierre Marie in France and, independently, by Howard Henry Tooth in England in 1886. CMT is one of the most common inherited neurological diseases, affecting approximately 1 in 2,500 Americans. […] The most prevalent type of CMT is known as CMT1A and caused by a duplication of the PMP22 gene which leads to over-expression of this protein. PMP22 is a glycosylated intrinsic membrane protein accounting for 2-5% of the myelin protein content, and its over-expression results in demyelination and subsequently axonal loss. A pair of cellular transcription-based assays was developed in the S16 rat Schwann cell lines (Hai, M., et al., 2002) stably transfected with orthogonal reporters - firefly luciferase (Fluc) and beta-lactamase (beta-Lac) - whose expression is driven by an intronic regulatory element of the PMP22 gene (Jones, E.A., et al., 2011) to recapitulate endogenous expression of PMP22. A comprehensive library of approved drugs, the NCGC Pharmaceutical Collection (Huang, R., et al., 2011), was screened in the cross-validating platform of the orthogonal reporter assays to identify drug modulators inhibitory towards PMP22 expression. A set of counter-screens was devised to address non-specific activity of the library. An ATP-dependent CellTiter-Glo assay (developed by Promega Corp) was utilized to control cell viability. In addition, biochemical Fluc enzyme assay was performed to assess direct inhibition of the Fluc enzymatic activity. References Hai, M., Muja, N., DeVries, G.H., Quarles, R.H. and Patel, P.I. Comparative analysis of Schwann cell lines as model systems for myelin gene transcription studies. J Neurosci Res, 2002. 69(4): pp 497-508 Huang, R., Southall, N., Wang, Y., Yasgar A., Shinn P., Jadhav, A. , Nguyen, D.-T. and Austin, C.P., The NCGC pharmaceutical collection: a comprehensive resource of clinically approved drugs enabling repurposing and chemical genomics. Sci Transl Med, 2011. 3(80): p. 80ps16.
Compounds were transferred to the plates in 23nl, and one microliter/well luciferase enzyme-buffer solution (10 nM P. pyralis luciferase and 50 mM Tris Acetate final concentrations) was dispensed yielding a final reaction volume of […]. Luciferase luminescence was measured by a ViewLux plate reader within 5 minutes of enzyme-buffer addition. The % activity was determined by normalizing to the average readings of PTC124 (a positive control) relative to DMSO (0% Activity). The concentration-effect curves were then classified based on curve quality (r2), response magnitude and degree of measured activity.
Potency means the concentration at half of the fitted maximal effect.

Compound | activity change, negative = inhibition | Potency
CCOc1ccc2ccccc2c1C(=O)N[C@@H]1C(=O)N2[C@@H]1SC(C)(C)[C@@H]2C(=O)O | -3.08% [at 24.9 µM] (inactive) | –
C[C@@H]1CN(c2c(F)c(F)c3c(=O)c(C(=O)O)cn(C4CC4)c3c2F)C[C@H](C)N1 | 0.586% (inactive) | –
CCC(=O)c1ccc(O)cc1 | -5.82% (inactive) | –
O=c1cc(CO)occ1O | -0.621% (inactive) | –
CCOC(=O)[C@H](CCc1ccccc1)N[C@@H](C)C(=O)N1C(=O)N(C)C[C@H]1C(=O)O | 2.12% (inactive) | –
C[C@H]1O[C@@H](n2cc(F)c(=O)[nH]c2=O)[C@H](O)[C@@H]1O | -2.19% (inactive) | –
O=C1NS(=O)(=O)c2ccccc21 | -3.93% (inactive) | –
NCCNCCNCCN | 16.3% (inactive) | –
CC(C)C(=O)c1c(C(C)C)nn2ccccc12 | -4% (inactive) | –
CSc1ccc2c(c1)C(N1CCN(C)CC1)Cc1ccccc1S2 (stereo not given) | 8.73% (inactive) | –
CC(=O)Oc1c(C)c(C)c2c(c1C)CC[C@@](C)(CCC[C@H](C)CCC[C@H](C)CCCC(C)C)O2 | 1% (inactive) | –
COc1cc(C)c(Cc2cnc(N)nc2N)cc1OC | 4.54% (inactive) | –
CN(C)CCN(Cc1ccccc1)c1ccccn1 | -9.67% (inactive) | –
Nc1ccc(S(=O)(=O)Nc2ccc(Cl)nn2)cc1 | – | inactive
O=C(O)c1ccccc1-c1ccc(C(F)(F)F)cc1 | -2.94% (inactive) | –
c1ccc(CN(CC2=NCCN2)c2ccccc2)cc1 | 7.31% (inactive) | –
CCCCCCCCCCCCCCCCCCOCC(O)CO (stereo not given) | 0.77% (inactive) | –
NC1CCN(c2cccc(Cl)n2)CC1 | 7.94% (inactive) | –
c1ccc2c(CC3=NCCN3)cccc2c1 | -0.879% (inactive) | –
CC(C(O)c1ccc(O)cc1)N1CCC(Cc2ccccc2)CC1 (stereo not given) | 12.9% (inactive) | –

Compound | activity change, negative = inhibition | Potency
Cc1cc(N)c2ccccc2[n+]1CCCCCCCCCC[n+]1c(C)cc(N)c2ccccc21 | 10% [at 24.9 µM] (inactive) | –
Oc1cccc(O)c1 | -0.467% (inactive) | –
O=C1c2c(O)cccc2Cc2cccc(O)c21 | -3% (inactive) | –
NC(=O)NNc1ccccc1 | – | inactive
CCOC(CN1CCN(CC(C)C(=O)c2ccccc2)CC1)c1ccccc1 (stereo not given) | 6.54% (inactive) | –
Cn1c(=O)c2c(ncn2CC2OCCO2)n(C)c1=O | 2.08% (inactive) | –
CCN(CC)CCNC(C(=O)OCCC(C)C)c1ccccc1 (stereo not given) | 0.887% (inactive) | –
CC(C)(C)C(=O)C(Oc1ccc(Cl)cc1)n1ccnc1 (stereo not given) | -1.83% (inactive) | –
O=c1cc[nH]c(=O)[nH]1 | 0.584% (inactive) | –
Cc1c(Cl)cccc1Nc1ccccc1C(=O)O | – | 32.2 µM (active)
O=C(O)[C@@H]1CSCN1 | -0.941% (inactive) | –
CC(C)(C)C(=O)NCCCC(=O)O | -0.277% (inactive) | –
Cc1ccc(C(C)C)cc2c(C)ccc1-2 | -0.781% (inactive) | –
Nc1cc(=O)[nH]c(N)n1 | 0.248% (inactive) | –
CNC(=O)Oc1ccc2c(c1)[C@]1(C)CCN(C)[C@@H]1N2C | -3.16% (inactive) | –
Cc1cc2c(cc1S(N)(=O)=O)S(=O)(=O)CCC2 | -1.99% [at 24.9 µM] (inactive) | –
Nc1ncnc2c1ncn2[C@@H]1O[C@H](CO)[C@@H](O)[C@H]1O | 1.74% (inactive) | –
CCN(CC)CCSC(=O)C(c1ccccc1)c1ccccc1 | – | inactive
CCCCN(CCCC)CC(O)c1cc(Cl)cc2c1-c1ccc(Cl)cc1/C2=C/c1ccc(Cl)cc1 (stereo not given) | 9.08% (inactive) | –
CC1(C)[C@@H]2CC[C@@]1(C)C(=O)C2 | 0.251% (inactive) | –
